This note sets out measurements from PMC4336329 (PLoS ONE, 2015).

In all, about 310,000 compounds went through this assay and about 14,000 (4.5%) showed an effect of 50% or more. The effect is printed as a negative number. Many of the other results were omitted from the sample, so strong results are more common in it than they were.
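Further: peak tail current of the secondary pulse compared with the same well before compound.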

In the assay the target is human ether-à-go-go-related gene (hERG) potassium channel (human, UniProt Q12809). Nature of the assay: primary screen, population patch clamp on CHO cells stably expressing hERG; higher = less effect of the substance.
Sequence of human ether-à-go-go-related gene (hERG) potassium channel (Q12809 whole entry, looked up): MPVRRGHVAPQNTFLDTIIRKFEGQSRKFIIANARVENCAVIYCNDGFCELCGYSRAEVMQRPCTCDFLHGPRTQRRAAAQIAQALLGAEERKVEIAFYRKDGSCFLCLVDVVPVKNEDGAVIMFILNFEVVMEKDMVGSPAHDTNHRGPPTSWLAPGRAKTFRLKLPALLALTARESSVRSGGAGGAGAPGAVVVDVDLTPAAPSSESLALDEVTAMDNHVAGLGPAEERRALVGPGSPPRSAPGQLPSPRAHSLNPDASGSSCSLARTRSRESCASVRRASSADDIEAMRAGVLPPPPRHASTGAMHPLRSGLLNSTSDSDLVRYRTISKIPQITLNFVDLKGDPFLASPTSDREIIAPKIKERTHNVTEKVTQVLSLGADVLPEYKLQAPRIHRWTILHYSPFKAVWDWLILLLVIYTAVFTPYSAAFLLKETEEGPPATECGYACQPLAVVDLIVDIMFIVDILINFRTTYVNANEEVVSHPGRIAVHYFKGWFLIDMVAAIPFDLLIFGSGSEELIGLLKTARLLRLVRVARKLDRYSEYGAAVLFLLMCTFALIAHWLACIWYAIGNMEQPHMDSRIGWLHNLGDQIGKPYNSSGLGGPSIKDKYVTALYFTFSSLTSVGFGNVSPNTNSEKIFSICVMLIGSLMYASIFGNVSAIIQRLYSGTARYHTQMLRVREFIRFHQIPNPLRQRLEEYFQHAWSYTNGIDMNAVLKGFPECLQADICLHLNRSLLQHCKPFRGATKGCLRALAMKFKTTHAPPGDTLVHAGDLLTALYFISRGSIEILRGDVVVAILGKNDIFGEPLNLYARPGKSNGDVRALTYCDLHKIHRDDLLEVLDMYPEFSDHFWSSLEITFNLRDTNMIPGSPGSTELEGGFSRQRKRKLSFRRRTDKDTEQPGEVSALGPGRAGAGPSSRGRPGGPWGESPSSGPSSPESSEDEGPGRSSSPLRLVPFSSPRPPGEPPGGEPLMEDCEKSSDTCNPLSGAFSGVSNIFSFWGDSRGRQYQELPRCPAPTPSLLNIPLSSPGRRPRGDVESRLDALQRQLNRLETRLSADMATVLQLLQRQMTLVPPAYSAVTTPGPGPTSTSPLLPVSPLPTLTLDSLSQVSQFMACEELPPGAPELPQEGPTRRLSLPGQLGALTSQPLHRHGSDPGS
Regarding `COc1ccc(N2CCN(C(=O)c3ccc(CNS(=O)(=O)c4ccc(C)cc4)cc3)CC2)cc1`, the “hERG current change (%, negative = inhibition) at 10uM” value turned out to be 13.9%.

As to `O=C(COc1ccccc1Cl)Nc1ccc(C(=O)c2ccc(C(=O)O)cc2)cc1`, the “hERG current change (%, negative = inhibition) at 10uM” value is 11.7%.

Take `COc1cc(C(=O)Nc2ncccc2C)ccc1OCC(=O)N1CCOCC1`: the “hERG current change (%, negative = inhibition) at 10uM” value was -4.78%.

For `COc1ccc(NC(=O)Cn2cc(C#N)c3ccccc32)cc1`, the “hERG current change (%, negative = inhibition) at 10uM” value is recorded as 15.3%.

On to `Cc1cc(C(=O)Nc2ccccc2Cl)c2ccccc2n1`, for which the “hERG current change (%, negative = inhibition) at 10uM” value is reported as -2.16%.

As to `COc1cccc(NC(=O)[C@H](NC(=O)[C@@H]2Cc3ccccc3CN2)c2ccccc2)c1`, the “hERG current change (%, negative = inhibition) at 10uM” value is given as -76.4%.

Consider `O=[N+]([O-])c1ccc(N2CCN(c3ccccc3O)CC2)cc1`, for which the “hERG current change (%, negative = inhibition) at 10uM” value is -0.173%.

On to `COc1ccccc1CN1CCN(Cc2cc(OC)c(OC)cc2OC)CC1.O=C(O)C(=O)O`, for which the “hERG current change (%, negative = inhibition) at 10uM” value is listed as -11.2%.

`Cc1cc(C)nc(SCc2nnc(SCC#N)n2-c2cccc(Cl)c2)n1`: the “hERG current change (%, negative = inhibition) at 10uM” value is on record as -17.6%.

With `CCOC(=O)/C(=N\Nc1ncnc2ccccc12)c1ccc(OC)cc1`, the “hERG current change (%, negative = inhibition) at 10uM” value is reported as 15%.

As for `CCS(=O)(=O)N1CCN(C(=O)c2cccc3ccccc23)CC1`, the “hERG current change (%, negative = inhibition) at 10uM” value turned out to be 12.8%.

`Cc1ccc(CC(=O)Nc2ccc(S(=O)(=O)Nc3nccc(C)n3)cc2)cc1`: the “hERG current change (%, negative = inhibition) at 10uM” value was 1.2%.

As to `O=C(CN1CCCCC1)N=Nc1c(O)[nH]c2ccccc12`, the “hERG current change (%, negative = inhibition) at 10uM” value is 4.68%.

`CCC(c1nnnn1Cc1ccccc1)N1CCN(C(=O)c2ccco2)CC1` (stereo not drawn): the “hERG current change (%, negative = inhibition) at 10uM” value is on record as -36.3%.

Regarding `CC(C)(C)c1ccc(-c2nc(C#N)c(N3CCC(C(N)=O)CC3)o2)cc1`, the “hERG current change (%, negative = inhibition) at 10uM” value is recorded as -63.3%.

With `Cc1ccc(C#CC[N+]2(CC#Cc3ccc(C)cc3)CCCCC2)cc1.[Br-]`, the “hERG current change (%, negative = inhibition) at 10uM” value is recorded as -106%.

Consider `O=C1Nc2ccccc2/C1=N\N1CCOCC1`, for which the “hERG current change (%, negative = inhibition) at 10uM” value was found to be 2.95%.

`Br.Cc1nc(C)c(-c2csc(Nc3cccc(O)c3)n2)s1`: the “hERG current change (%, negative = inhibition) at 10uM” value was found to be 6.25%.

In the case of `CCOc1ccccc1N1CCN(c2nc(N)c(C#N)c(CC#N)c2C#N)CC1`, the “hERG current change (%, negative = inhibition) at 10uM” value was -37.2%.

Take `CCOc1ccc(Nc2nc(N)nc(CCl)n2)cc1`: the “hERG current change (%, negative = inhibition) at 10uM” value is recorded as -8.2%.

On to `CCN(CC)CCN(C(=O)c1ccc(S(=O)(=O)N2CCCC2)cc1)c1nc2cc(C)cc(C)c2s1.Cl`, for which the “hERG current change (%, negative = inhibition) at 10uM” value stood at -44.1%.

For `CCOC(=O)CC(=O)CSc1ccc2nnc(-c3ccccc3)n2n1`, the “hERG current change (%, negative = inhibition) at 10uM” value is listed as -71.7%.

In the case of `O=C(NCc1ccco1)C12CN(Cc3ccccc3)CC1C(c1cccc([N+](=O)[O-])c1)=NO2` (stereo not drawn), the “hERG current change (%, negative = inhibition) at 10uM” value is on record as -46.6%.

With `O=C(COc1ccccc1)N1CCN(Cc2c[nH]c3ccccc23)CC1`, the “hERG current change (%, negative = inhibition) at 10uM” value amounted to -47.4%.
